In PubChem BioAssay (NCI) one finds growth data, which are given here for 7 compounds.

Some test systems named below: NCI-H23 lung; NCI-H226 lung; NCI-H322M lung; HOP-62 NSCLC; NCI-H460 lung; HOP-92 NSCLC; NCI-H522 lung; A549/ATCC NSCLC; 786-0 renal; COLO 205 colon; DU-145 prostate; K-562 leukemia; MALME-3M melanoma; MDA-MB-231 breast; RXF 393 renal; SF-268 CNS; SF-295 CNS; SF-539 CNS; UACC-257 melanoma; M14 melanoma.
What all share (assay): NCI-60 one-dose screen, 48 h (100 = growth as untreated, 0 = no growth, -100 = all killed)
Settings in all cases: 10 µM unless noted

Structures are written as SMILES. Compounds without any hit were thinned out: in the full panel of roughly 83,000, 20% have a hit.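 The test compound was applied at a single concentration to cells in 96-well plates for 48 hours, and percent growth was recorded.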 A number with no mark means an inactive call. Calls of active or inactive are those of the source. How the source made its calls: active means growth percent below 10; inactive means the rest.

As for `Cn1ncc(CC(=O)O)c1-n1nnc2cc(Cl)ccc2c1=O`, the growth in the experiment with NCI-H23 lung is 102%; in the experiment on NCI-H226 lung it was 95.2%; with NCI-H322M lung it was 80.3%; with HOP-62 NSCLC, 105%; with NCI-H460 lung, 108%; with HOP-92 NSCLC it was 105%. In addition, the growth in the experiment on NCI-H522 lung was 97.3%; with A549/ATCC NSCLC, 97.3%; in the experiment on 786-0 renal it was 96.6%; in the experiment with COLO 205 colon it was 118%; in the experiment with DU-145 prostate, 109%; in the experiment on K-562 leukemia, 98.4%. The growth with MALME-3M melanoma is 93.9%; with MDA-MB-231 breast it was 94.5%; in the experiment with RXF 393 renal, 114%; in the experiment with SF-268 CNS, 103%; in the experiment with SF-295 CNS, 91.7%; in the experiment on SF-539 CNS it was 96.7%. Besides, the growth with UACC-257 melanoma and in the experiment on M14 melanoma was 100% in each case.
Consider `COc1cc2c(c(OC)c1OC)CCC(c1cccc(C(=O)Nc3ccccc3Br)c1)O2` (stereo not given), for which the growth was 97.2% in the experiment on NCI-H23 lung; 92.3% with NCI-H226 lung; 94.9% with NCI-H322M lung; 92.3% in the experiment with HOP-62 NSCLC; 104% with NCI-H460 lung; 66.3% in the experiment with HOP-92 NSCLC. Further, the growth in the experiment with NCI-H522 lung is 80.1%; in the experiment on A549/ATCC NSCLC it was 81.2%; with 786-0 renal it was 76.2%; in the experiment with COLO 205 colon, 90.5%; in the experiment on DU-145 prostate, 86.7%; with K-562 leukemia it was 71.5%. The growth is 89.6% with MALME-3M melanoma; 83.3% in the experiment with MDA-MB-231 breast; 91.8% with RXF 393 renal; 87.1% with SF-268 CNS; 94.9% with SF-295 CNS; 83.1% with SF-539 CNS. For the same compound, the growth in the experiment on UACC-257 melanoma is 90.7%; in the experiment on M14 melanoma, 67.4%.
As for `CCOC(=O)CC1CSC(N/N=C/c2ccc(O)cc2)=N1` (stereo not given), the growth in the experiment with NCI-H23 lung is 102%; with NCI-H226 lung it was 105%; in the experiment on NCI-H322M lung, 98.6%; with HOP-62 NSCLC, 91%; in the experiment on NCI-H460 lung, 112%; in the experiment on HOP-92 NSCLC it was 80.3%. Besides, the growth in the experiment with NCI-H522 lung was 97%; with A549/ATCC NSCLC it was 102%; in the experiment with 786-0 renal it was 89.9%; in the experiment on COLO 205 colon, 111%; with DU-145 prostate, 106%; with K-562 leukemia, 99.4%. For the same compound, the growth in the experiment with MALME-3M melanoma is 97%; with MDA-MB-231 breast, 113%; in the experiment with RXF 393 renal, 111%; in the experiment on SF-268 CNS it was 96.2%; in the experiment with SF-295 CNS, 99.1%; in the experiment with SF-539 CNS, 95.3%. The growth in the experiment with UACC-257 melanoma was 108%; in the experiment on M14 melanoma it was 92%.
Consider `CN(C)c1ccc(/C=N/NC(=O)CSc2nc3sc4c(c3c(=O)n2-c2ccccc2)CCCCC4)cc1`, for which the growth in the experiment with NCI-H23 lung was 29.7%; in the experiment on NCI-H226 lung it was 96.5%; in the experiment with NCI-H322M lung, 44.9%; in the experiment on HOP-62 NSCLC, 21.5%; in the experiment with NCI-H460 lung, 1.49% (active); in the experiment on HOP-92 NSCLC, 50.3%. Further, the growth was 21.2% in the experiment on NCI-H522 lung; 6.63% (active) with A549/ATCC NSCLC; 45% in the experiment on 786-0 renal; 33.8% with COLO 205 colon; 14.9% in the experiment on DU-145 prostate; 63.8% in the experiment on K-562 leukemia. In addition, the growth in the experiment on MALME-3M melanoma is 35.5%; in the experiment on MDA-MB-231 breast it was 43.8%; in the experiment on RXF 393 renal it was -6.22% (active); in the experiment with SF-268 CNS it was 57.3%; in the experiment with SF-295 CNS, 19.1%; with SF-539 CNS, 34.6%. The values for the growth in the experiment on UACC-257 melanoma and with M14 melanoma were 64.8% and 46.6%, respectively.
As for `Cc1cccc(C)c1NC(=O)Nc1ccccc1`, the growth is 88.4% in the experiment with NCI-H23 lung; 107% in the experiment on NCI-H226 lung; 80.3% with NCI-H322M lung; 95.8% in the experiment on HOP-62 NSCLC; 44% with NCI-H460 lung; 128% in the experiment on HOP-92 NSCLC. Besides, the growth is 49.4% with NCI-H522 lung; 86.8% in the experiment with A549/ATCC NSCLC; 110% with 786-0 renal; 102% with COLO 205 colon; 9.29% (active) in the experiment on DU-145 prostate; 102% in the experiment with K-562 leukemia. In addition, the growth is 98.4% with MALME-3M melanoma; 96.9% in the experiment on MDA-MB-231 breast; 87.3% with RXF 393 renal; 96.1% with SF-268 CNS; 66.7% with SF-295 CNS; 108% in the experiment on SF-539 CNS. The values for the growth in the experiment with UACC-257 melanoma and in the experiment with M14 melanoma were 98.2% and 109%, respectively.
`N#C/C(=C/C=C/c1ccccc1)S(=O)c1ccccc1` (stereo not given): the growth is -36.6% (active) with NCI-H23 lung; 12% in the experiment on NCI-H226 lung; 10.4% with NCI-H322M lung; -25.6% (active) with HOP-62 NSCLC; -30% (active) in the experiment on NCI-H460 lung; -58.5% (active) in the experiment with HOP-92 NSCLC. Besides, the growth in the experiment with NCI-H522 lung is -68.3% (active); with A549/ATCC NSCLC, 2.3% (active); in the experiment with 786-0 renal, -89.7% (active); with COLO 205 colon, -56.4% (active); in the experiment on DU-145 prostate, -89.5% (active); with K-562 leukemia, 5.48% (active). The growth is -30.2% (active) in the experiment on MALME-3M melanoma; -54.2% (active) with MDA-MB-231 breast; -84% (active) in the experiment with RXF 393 renal; -31.3% (active) in the experiment with SF-268 CNS; -28.8% (active) with SF-295 CNS; -74.5% (active) in the experiment with SF-539 CNS. For the same compound, the growth is -33.9% (active) with UACC-257 melanoma and -55.5% (active) in the experiment on M14 melanoma.
In the case of `COc1nc2ccccc2cc1/C=C1/C=C(c2ccccc2)NC1=O`, the growth in the experiment with NCI-H23 lung was 56.3%; in the experiment with NCI-H226 lung it was 55.4%; in the experiment on NCI-H322M lung it was 81.3%; with HOP-62 NSCLC, 39.2%; with NCI-H460 lung it was 15.7%; with HOP-92 NSCLC, 32.5%. Also, the growth in the experiment with NCI-H522 lung is 38.5%; with A549/ATCC NSCLC it was 41.7%; in the experiment with 786-0 renal, 29.5%; in the experiment on COLO 205 colon it was 29.3%; with DU-145 prostate, 55.8%; in the experiment with K-562 leukemia, 13.1%. Also, the growth with MALME-3M melanoma is 38.3%; with MDA-MB-231 breast, 46.1%; in the experiment with RXF 393 renal, 46%; in the experiment on SF-268 CNS, 48.8%; in the experiment on SF-295 CNS, 28.5%; with SF-539 CNS it was 19.6%. Also, the growth in the experiment on UACC-257 melanoma was 60.7%; with M14 melanoma, 24.6%.
